Article PMC7862700, “An all-to-all approach to the identification of sequence-specific readers for epigenetic DNA modifications on cytosine”

Legend:
Test in all cases: DAPPL (digital affinity profiling via proximity ligation, sequencing); 10 mM Tris-HCl pH 7.5, 50 mM NaCl, 1 mM DTT, 4% glycerol, room temperature, 30 min; GST-TFs on glutathione beads, 16-mer random dsDNA library, 0.1% formaldehyde crosslink after washing; high values mean tight binding
Details in all cases: protein: recombinant; tags: N-terminal GST; dsDNA, one strand shown
FLI1 = target: T1, FLI1 (Homo sapiens, UniProt Q01543 1-452)
T1 sequence: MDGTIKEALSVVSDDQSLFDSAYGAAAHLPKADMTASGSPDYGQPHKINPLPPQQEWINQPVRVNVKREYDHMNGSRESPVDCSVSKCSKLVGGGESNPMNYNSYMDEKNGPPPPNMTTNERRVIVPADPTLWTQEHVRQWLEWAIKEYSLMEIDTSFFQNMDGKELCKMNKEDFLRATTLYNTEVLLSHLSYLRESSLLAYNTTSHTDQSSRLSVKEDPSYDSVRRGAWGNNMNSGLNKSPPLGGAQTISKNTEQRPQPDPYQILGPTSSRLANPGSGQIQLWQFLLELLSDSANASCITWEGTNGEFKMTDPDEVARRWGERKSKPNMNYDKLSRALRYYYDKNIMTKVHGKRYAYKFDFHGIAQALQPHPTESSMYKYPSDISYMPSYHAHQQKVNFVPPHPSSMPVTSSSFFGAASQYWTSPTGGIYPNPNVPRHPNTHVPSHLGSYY
In short: (§1)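 Pools were built from human transcription factors expressed in yeast as GST fusions, captured on glutathione beads and DNA-barcoded, along with a tag-only sample. Incubation with 200 nmole of a 16-mer random double-stranded DNA library lasted 30 min at room temperature in Tris/NaCl/DTT/glycerol buffer, and was followed by washing, 0.1% formaldehyde crosslinking, proximity ligation, PCR amplification and Illumina NextSeq500 sequencing. Binding signal is the quotient of each hexamer's read frequency for a factor and its frequency for the tag-only sample.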

ELK1 = target: T2, ELK1 (Homo sapiens, UniProt P19419 1-428)
T2 sequence: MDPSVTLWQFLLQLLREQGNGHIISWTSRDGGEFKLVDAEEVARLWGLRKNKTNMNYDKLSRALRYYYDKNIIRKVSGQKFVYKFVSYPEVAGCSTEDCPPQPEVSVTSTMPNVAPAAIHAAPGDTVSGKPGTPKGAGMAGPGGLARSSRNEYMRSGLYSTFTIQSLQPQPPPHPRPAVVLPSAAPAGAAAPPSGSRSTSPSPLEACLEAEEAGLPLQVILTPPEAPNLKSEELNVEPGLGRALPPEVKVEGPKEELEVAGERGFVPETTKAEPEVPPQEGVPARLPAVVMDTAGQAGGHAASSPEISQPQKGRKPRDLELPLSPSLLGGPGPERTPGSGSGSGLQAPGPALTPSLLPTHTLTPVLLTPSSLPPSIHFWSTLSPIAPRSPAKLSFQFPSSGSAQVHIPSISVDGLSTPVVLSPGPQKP
In short: as §1

GABPA = target: T3, GABPA (Homo sapiens, UniProt Q06546 1-454)
T3 sequence: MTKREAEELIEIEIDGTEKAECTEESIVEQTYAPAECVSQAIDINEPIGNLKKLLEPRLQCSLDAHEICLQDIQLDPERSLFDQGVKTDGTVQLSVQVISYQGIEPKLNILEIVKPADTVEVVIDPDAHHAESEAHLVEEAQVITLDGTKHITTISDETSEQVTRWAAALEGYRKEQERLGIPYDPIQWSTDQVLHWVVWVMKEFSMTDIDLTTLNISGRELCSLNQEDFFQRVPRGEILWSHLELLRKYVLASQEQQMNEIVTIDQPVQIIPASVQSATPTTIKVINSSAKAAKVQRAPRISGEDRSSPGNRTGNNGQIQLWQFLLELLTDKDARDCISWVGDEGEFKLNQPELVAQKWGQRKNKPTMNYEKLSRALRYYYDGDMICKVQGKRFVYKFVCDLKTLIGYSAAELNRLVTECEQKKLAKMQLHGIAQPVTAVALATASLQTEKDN
In short: as §1

ERG = target: T4, ERG (Homo sapiens, UniProt P11308 1-479)
T4 sequence: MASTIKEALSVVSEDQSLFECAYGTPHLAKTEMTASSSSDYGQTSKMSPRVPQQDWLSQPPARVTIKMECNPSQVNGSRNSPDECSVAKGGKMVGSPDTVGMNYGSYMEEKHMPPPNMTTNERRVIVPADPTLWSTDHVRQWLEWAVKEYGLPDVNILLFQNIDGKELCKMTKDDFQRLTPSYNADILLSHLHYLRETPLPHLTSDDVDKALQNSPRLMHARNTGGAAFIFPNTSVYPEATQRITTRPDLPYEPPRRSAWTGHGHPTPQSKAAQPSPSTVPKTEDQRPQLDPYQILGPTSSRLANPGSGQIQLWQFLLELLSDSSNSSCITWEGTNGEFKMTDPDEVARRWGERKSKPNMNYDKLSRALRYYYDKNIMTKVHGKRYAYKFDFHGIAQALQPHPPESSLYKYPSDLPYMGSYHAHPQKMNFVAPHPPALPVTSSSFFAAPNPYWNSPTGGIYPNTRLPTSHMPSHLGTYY
In short: as §1

ELF1 = ELF1 (Homo sapiens, UniProt P32519 1-619)
Sequence of ELF1 (P32519 whole entry): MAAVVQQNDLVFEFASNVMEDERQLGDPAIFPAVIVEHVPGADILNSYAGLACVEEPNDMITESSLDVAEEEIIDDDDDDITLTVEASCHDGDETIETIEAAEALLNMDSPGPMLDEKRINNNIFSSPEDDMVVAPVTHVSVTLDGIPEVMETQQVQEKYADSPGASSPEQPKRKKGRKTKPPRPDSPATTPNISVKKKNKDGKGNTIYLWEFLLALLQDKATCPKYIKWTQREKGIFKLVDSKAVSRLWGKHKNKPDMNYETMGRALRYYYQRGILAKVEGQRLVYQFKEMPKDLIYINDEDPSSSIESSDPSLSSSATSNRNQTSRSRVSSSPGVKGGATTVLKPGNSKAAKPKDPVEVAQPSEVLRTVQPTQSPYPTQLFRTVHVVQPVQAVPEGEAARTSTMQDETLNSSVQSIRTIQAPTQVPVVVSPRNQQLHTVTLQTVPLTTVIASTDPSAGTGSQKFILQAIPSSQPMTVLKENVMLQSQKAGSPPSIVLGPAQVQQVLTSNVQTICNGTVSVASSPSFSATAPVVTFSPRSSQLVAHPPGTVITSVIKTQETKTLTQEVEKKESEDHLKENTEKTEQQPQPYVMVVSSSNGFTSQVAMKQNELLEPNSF
In short: as §1

EHF = target: T5, EHF (Homo sapiens, UniProt Q9NZC4 1-300)
T5 sequence: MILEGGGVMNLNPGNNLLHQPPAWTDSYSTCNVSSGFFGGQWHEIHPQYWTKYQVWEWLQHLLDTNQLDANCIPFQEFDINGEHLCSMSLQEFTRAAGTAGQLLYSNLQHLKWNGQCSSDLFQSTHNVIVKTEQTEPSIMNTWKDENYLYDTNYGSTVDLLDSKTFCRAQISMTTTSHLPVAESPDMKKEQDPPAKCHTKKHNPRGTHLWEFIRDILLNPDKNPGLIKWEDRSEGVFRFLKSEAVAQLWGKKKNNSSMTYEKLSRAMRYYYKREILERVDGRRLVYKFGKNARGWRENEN
In short: as §1

SPI1 = SPI1 (Homo sapiens, UniProt P17947 1-270)
In short: as §1

ELK3 = target: T6, ELK3 (Homo sapiens, UniProt P41970 1-407)
T6 sequence: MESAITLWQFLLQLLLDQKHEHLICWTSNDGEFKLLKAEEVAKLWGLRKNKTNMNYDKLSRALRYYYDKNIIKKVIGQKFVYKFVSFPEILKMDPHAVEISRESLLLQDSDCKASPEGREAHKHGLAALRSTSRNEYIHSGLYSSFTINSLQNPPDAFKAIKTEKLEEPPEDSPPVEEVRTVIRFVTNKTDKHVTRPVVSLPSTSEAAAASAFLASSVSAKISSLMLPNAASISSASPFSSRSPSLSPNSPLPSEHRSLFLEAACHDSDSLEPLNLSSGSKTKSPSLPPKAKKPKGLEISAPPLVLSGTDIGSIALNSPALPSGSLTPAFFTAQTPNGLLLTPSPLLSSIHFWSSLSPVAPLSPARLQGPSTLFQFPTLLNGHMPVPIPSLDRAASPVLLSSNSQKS
In short: as §1

ETV5 = ETV5 (Homo sapiens, UniProt P41161 1-510)
Sequence of ETV5 (P41161 whole entry): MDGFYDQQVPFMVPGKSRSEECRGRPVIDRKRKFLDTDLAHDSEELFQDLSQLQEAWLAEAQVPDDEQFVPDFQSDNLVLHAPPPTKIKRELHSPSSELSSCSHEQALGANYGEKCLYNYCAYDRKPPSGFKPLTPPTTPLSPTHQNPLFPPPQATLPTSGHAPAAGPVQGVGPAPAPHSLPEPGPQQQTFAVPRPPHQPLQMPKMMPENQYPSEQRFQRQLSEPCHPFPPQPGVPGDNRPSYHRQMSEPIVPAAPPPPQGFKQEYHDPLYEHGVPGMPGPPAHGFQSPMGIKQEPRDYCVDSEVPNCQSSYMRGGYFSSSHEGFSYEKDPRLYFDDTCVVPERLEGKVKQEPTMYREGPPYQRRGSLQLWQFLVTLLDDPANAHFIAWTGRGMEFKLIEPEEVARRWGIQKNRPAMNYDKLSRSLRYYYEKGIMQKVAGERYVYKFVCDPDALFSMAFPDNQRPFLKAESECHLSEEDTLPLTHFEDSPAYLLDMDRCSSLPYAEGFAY
In short: as §1

ELF4 = ELF4 (Homo sapiens, UniProt Q99607 1-663)
Sequence of ELF4 (Q99607 whole entry): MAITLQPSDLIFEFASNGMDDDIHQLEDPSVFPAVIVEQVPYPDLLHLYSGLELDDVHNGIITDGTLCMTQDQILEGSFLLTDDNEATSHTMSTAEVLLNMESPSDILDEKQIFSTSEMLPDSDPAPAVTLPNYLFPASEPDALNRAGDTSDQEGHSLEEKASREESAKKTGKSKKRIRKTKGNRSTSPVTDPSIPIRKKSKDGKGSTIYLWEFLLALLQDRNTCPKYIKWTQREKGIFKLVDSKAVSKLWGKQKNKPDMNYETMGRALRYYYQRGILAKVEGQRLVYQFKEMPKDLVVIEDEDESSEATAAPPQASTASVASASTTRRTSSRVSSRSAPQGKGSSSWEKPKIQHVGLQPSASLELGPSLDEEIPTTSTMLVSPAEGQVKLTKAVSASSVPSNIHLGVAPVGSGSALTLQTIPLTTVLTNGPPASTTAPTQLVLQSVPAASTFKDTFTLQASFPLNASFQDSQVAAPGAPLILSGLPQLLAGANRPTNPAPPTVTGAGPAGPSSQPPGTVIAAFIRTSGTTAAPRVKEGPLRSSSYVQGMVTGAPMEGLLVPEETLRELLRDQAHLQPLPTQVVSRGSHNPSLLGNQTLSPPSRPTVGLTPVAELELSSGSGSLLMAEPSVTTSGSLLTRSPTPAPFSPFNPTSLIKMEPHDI
In short: as §1

ETV2 = target: T7, ETV2 (Homo sapiens, UniProt O00321 1-342)
T7 sequence: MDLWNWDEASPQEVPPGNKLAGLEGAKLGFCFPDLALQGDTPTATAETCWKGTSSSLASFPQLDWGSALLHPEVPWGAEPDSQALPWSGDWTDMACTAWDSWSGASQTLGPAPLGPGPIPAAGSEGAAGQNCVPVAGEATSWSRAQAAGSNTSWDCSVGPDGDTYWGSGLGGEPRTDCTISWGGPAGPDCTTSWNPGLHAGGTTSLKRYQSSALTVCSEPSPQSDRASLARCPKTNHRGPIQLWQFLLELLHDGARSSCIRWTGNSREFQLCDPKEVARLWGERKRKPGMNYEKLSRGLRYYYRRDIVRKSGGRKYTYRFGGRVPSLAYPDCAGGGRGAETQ
In short: as §1

ELF3 = target: T8, ELF3 (Homo sapiens, UniProt P78545 1-371)
T8 sequence: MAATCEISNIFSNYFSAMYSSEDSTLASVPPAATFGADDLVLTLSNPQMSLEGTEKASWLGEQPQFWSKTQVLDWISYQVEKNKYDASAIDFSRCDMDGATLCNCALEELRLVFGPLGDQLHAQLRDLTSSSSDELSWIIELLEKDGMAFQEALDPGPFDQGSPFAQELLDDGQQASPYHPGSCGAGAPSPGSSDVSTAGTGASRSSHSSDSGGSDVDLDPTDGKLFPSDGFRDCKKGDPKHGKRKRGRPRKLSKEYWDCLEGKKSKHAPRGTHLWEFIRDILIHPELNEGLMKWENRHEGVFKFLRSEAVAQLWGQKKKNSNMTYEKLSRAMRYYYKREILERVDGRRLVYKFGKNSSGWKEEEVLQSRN
In short: as §1

ETV1 = ETV1 (Homo sapiens, UniProt P50549 1-477)
Sequence of ETV1 (P50549 whole entry): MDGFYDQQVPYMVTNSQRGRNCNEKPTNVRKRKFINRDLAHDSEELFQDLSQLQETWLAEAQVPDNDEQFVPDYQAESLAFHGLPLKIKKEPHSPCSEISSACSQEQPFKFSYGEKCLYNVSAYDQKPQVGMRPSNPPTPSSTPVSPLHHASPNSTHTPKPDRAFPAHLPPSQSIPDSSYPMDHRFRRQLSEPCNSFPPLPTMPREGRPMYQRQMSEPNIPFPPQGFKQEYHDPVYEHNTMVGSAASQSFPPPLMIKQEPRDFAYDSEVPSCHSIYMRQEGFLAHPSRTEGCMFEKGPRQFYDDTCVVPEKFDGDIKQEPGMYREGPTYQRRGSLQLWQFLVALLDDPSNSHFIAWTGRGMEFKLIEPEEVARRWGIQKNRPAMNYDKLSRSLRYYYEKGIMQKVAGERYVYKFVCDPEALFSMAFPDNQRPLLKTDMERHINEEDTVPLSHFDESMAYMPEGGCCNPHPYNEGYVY
In short: as §1

ERF = target: T9, ERF (Homo sapiens, UniProt P50548 1-548)
T9 sequence: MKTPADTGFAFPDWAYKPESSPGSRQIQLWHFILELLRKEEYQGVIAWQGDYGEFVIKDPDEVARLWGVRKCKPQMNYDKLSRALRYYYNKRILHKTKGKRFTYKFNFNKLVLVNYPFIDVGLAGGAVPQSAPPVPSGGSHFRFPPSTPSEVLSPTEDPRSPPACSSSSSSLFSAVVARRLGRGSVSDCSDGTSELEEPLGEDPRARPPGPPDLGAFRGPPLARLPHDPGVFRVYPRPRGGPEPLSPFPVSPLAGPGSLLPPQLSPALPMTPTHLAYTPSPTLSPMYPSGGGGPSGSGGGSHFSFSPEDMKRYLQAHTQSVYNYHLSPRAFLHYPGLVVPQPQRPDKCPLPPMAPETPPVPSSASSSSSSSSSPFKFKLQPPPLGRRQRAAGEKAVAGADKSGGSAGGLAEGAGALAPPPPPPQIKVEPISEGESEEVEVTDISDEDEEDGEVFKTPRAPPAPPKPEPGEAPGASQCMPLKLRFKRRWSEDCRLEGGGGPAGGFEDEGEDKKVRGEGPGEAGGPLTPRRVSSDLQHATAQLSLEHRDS
In short: as §1

ETV3 = target: T10, ETV3 (Homo sapiens, UniProt P41162-2 1-143)
T10 sequence: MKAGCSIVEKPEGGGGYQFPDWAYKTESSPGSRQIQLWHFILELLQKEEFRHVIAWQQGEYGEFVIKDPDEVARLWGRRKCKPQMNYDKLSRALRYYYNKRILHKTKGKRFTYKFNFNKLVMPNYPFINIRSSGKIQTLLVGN
In short: as §1

ETV6 = ETV6 (Homo sapiens, UniProt P41212 1-452)
Sequence of ETV6 (P41212 whole entry): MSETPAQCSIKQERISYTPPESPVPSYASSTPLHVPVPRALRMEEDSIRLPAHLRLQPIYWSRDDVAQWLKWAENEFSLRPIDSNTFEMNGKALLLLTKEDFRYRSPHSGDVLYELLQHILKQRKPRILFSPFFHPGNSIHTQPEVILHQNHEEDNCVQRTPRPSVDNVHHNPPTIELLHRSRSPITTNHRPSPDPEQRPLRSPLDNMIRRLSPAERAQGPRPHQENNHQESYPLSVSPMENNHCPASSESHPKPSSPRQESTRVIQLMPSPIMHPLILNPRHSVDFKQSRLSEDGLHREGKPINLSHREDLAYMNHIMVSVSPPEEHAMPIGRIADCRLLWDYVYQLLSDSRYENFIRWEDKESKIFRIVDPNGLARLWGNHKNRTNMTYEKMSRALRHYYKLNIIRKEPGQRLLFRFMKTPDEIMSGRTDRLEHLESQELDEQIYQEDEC
In short: as §1

## CCCCGT
FLI1
  binding signal: 1.05 fold enrichment (6-mer frequency, TF over GST control)
ELK1
  binding signal: 1.08 fold enrichment (6-mer frequency, TF over GST control)
GABPA
  binding signal: 1.02 fold enrichment (6-mer frequency, TF over GST control)
ERG
  binding signal: 1.1 fold enrichment (6-mer frequency, TF over GST control)
ELF1
  binding signal: 1.06 fold enrichment (6-mer frequency, TF over GST control)
EHF
  binding signal: 1.13 fold enrichment (6-mer frequency, TF over GST control)
SPI1
  binding signal: 1.1 fold enrichment (6-mer frequency, TF over GST control)
ELK3
  binding signal: 1.09 fold enrichment (6-mer frequency, TF over GST control)
ETV5
  binding signal: 1.03 fold enrichment (6-mer frequency, TF over GST control)
ELF4
  binding signal: 1.07 fold enrichment (6-mer frequency, TF over GST control)
ETV2
  binding signal: 1.1 fold enrichment (6-mer frequency, TF over GST control)
ELF3
  binding signal: 1.26 fold enrichment (6-mer frequency, TF over GST control)
ETV1
  binding signal: 1 fold enrichment (6-mer frequency, TF over GST control)
ERF
  binding signal: 1.13 fold enrichment (6-mer frequency, TF over GST control)
ETV3
  binding signal: 1.06 fold enrichment (6-mer frequency, TF over GST control)
ETV6
  binding signal: 1.08 fold enrichment (6-mer frequency, TF over GST control)
